# Screening data from PubChem BioAssay.
# Rows were chosen to be rich in hits. Some 27% of all compounds tested hit in one or more screens of this group.
# CYP2C9 inh = human CYP2C9 inhibition. inhibition, % at 5 µM. CYP2C9 Supersomes, luciferin-H conversion, luminescence. AID 777. P11712. 96,000 tested, 20% active;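 active = blocking of liver enzyme CYP2C9 beyond about 50% at 5 µM, limit read from the data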
# CYP2C19 activ = cytochrome P450 2C19 (human) activation; AID 1025; recombinant CYP2C19, luciferin-H EGE luminescence; hits give high values; 0 = fully inhibited enzyme, 1 = untreated enzyme; 96,000 tested, under 10 active; activation factor at 5 µM; P33261;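 active = activation factor of at least 2 at 5 µM in the primary screen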;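 also: 0 = wells with 2.5 mM tranylcypromine and 1 = vehicle-only wells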
# CYP2C9 activ = increases human cytochrome P450 2C9 activity. recombinant CYP2C9, luciferin-H conversion, luminescence; hits give high values; factor 1 = untreated enzyme, 0 = blocked. activation factor at 5 µM. 96,000 tested, 1.4% active. AID 1024;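 active = activation factor of 2 or more for CYP2C9 at a 5 µM dose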;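 also: 0 = sulfaphenazole-blocked wells and 1 = vehicle-only wells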
# EphB4 ephrin blk = EphB4-ephrin-B2 interaction antagonism; EphB4 LBD / TNYL-RAW-Alexa532 peptide, fluorescence polarization; 97,000 tested, 0.15% active; AID 720; P54760; inhibition, % at 7 µM;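 active = inhibition above the screen-wide mean inhibition plus 3 SD, cut at about 15% in these data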;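 also: 0% = DMSO wells and 100% = excess unlabeled TNYL-RAW peptide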
# Target sequence (P54760 whole entry, looked up, the tested form may be a part): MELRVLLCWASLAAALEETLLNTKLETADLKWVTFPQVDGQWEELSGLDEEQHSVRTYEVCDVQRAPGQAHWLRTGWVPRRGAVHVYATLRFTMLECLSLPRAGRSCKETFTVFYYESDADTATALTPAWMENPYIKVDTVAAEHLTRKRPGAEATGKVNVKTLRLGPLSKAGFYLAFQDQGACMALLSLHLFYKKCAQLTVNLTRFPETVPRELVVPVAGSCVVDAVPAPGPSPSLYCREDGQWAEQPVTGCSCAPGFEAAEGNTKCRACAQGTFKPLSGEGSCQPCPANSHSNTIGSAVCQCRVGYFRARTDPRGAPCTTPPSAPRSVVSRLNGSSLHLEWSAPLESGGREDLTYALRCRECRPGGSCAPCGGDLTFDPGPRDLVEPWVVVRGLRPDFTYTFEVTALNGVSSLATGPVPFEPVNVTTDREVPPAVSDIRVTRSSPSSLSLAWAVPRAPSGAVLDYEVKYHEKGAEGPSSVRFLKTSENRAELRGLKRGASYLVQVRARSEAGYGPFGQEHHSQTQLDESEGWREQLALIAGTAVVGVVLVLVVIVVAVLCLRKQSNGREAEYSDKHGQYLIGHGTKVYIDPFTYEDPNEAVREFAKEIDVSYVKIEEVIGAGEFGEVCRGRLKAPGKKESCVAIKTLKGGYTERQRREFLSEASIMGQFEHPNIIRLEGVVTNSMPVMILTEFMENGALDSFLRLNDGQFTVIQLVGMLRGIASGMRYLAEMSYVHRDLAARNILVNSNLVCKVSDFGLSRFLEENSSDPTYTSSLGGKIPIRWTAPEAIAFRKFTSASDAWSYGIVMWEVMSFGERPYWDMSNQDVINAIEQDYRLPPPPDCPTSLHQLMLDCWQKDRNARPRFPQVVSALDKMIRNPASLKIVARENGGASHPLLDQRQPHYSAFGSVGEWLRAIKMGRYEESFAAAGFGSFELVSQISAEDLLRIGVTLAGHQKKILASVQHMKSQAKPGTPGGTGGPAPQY
# CYP2C19 inhib = human CYP2C19 inhibition; P33261; CYP2C19 Supersomes, luciferin-H EGE luminescence, 30 min; inhibition, % at 5 µM; 96,000 tested, 21% active; AID 778;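 active = CYP2C19 inhibition above a set limit at 5 µM in the primary screen, cut at about 50% in these data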;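 also: plate controls were negative control wells for no effect and 2.5 mM tranylcypromine positive control for full effect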
# * marks the source's active call; other numbers are inactive results; / = not tested or not shown.
SMILES,CYP2C9 inh,CYP2C19 activ,CYP2C9 activ,EphB4 ephrin blk,CYP2C19 inhib
CCOc1cccc(C2C(C#N)=C(N)Oc3cc(C)oc(=O)c32)c1OCC (stereo not given),89.5*,0.8,0.1,2.6,21.4
COc1ccc(N=C2C(=Nc3ccc(OC)cc3)N(c3ccc(N(C)C)cc3)C(=S)N2c2ccc(OC)cc2)cc1,2.0,1,1,-1.5,2.5
CC(C)(C)SCCNC(=O)CN1C(=O)c2ccccc2S1(=O)=O,13.9,1,0.9,-4.2,3.9
CN(c1ccccc1)S(=O)(=O)c1ccc(C(=O)OCC(=O)NCc2ccco2)cc1,94.4*,0,0.1,-6.4,97.1*
Cn1c(=O)c2c(nc(NCCCN3CCOCC3)n2Cc2ccc(Cl)c(Cl)c2)n(C)c1=O,/,/,/,-0.9,/
O=C(COc1ccc(Cl)cc1)N/N=C/CCc1ccccc1,0.4,0.5,1,-11.8,51.8*
O=C(C/C=N/OCc1c(Cl)cccc1Cl)c1ccccc1,-0.2,0.8,1,-4.0,22.4
Cc1cccc(Oc2ccccc2NC(=O)c2cnccn2)c1,-9.7,1.1,1.1,-1.8,-8.7
COc1ccc(S(=O)(=O)NCCC(C)C)cc1OC,-237.1,0,3.4*,-5.6,95.8*
N#CCC(=N)N1CCN(c2ccc(Cl)cc2)CC1,17.9,0.9,0.8,-0.7,14.5
Cc1c(Cl)c(-c2n[nH]c(=S)n2-c2ccc(F)cc2)nn1C,-9.2,1,1.1,-1.9,-3.1
Cc1nc2ccccc2cc1OCc1ccc(Cl)cc1,24.9,1,0.8,-0.4,0.8
COC(=O)C1CCN(C(c2cccs2)c2sc3nc(C)nn3c2O)CC1 (stereo not given),-2.2,0.5,1,/,47.2
COc1ccc(C(=O)c2cn[nH]c2-c2cc(Cl)ccc2O)cc1,92.4*,0,0.1,2.2,98.5*
CCCCn1c(SCC(=O)O)nc2ccccc21,14.4,0.9,0.9,2.1,14.0
CCOc1ccc(S(=O)(=O)n2cc(-c3ccc(F)cc3)c(N)n2)cc1,41.0,1.1,0.6,12.4,-6.3
CCCCCCCC(=O)N/N=C/c1cccnc1,27.2,0.6,0.7,1.0,38.9
COC(=O)C1=C(C)N(Cc2ccco2)C(=O)C1,-2.9,0.7,1,-7.4,27.1
CCC(Sc1ncccn1)C(=O)Nc1cc(C)on1 (stereo not given),/,/,/,-3.4,/
COC(=O)c1ccc(CSc2nc3c(c(=O)n2-c2ccc(F)cc2)SCC3)o1,/,/,/,2.8,/
Cc1noc(C)c1C(=O)NCCCc1ccccc1,52.6*,0.5,0.5,/,53.0*
CCC1Oc2ccc(C)cc2N(CC(=O)NCCCN2CCCCC2CC)C1=O (stereo not given),-8.2,1.1,1.1,2.0,-8.9
CC(C)CCOc1cccc(OCC(=O)N(C)C2CCS(=O)(=O)C2)c1 (stereo not given),3.5,1,1,/,2.1
CC1(C)Cc2c(C#N)c(SCC(=O)c3ccccc3)nc(N3CCOCC3)c2CS1,98.4*,0.2,0,-3.2,81.2*
Cc1nnc(SCc2ccccc2)n1N,-11.7,1.1,1.1,/,-13.5
SMILES,CYP2C9 inh,CYP2C19 activ,CYP2C9 activ,EphB4 ephrin blk,CYP2C19 inhib
O=C(NC1CC1)C1CCN(c2ccc(S(=O)(=O)N3CCOCC3)cc2Cl)CC1,78.1*,0.5,0.2,-1.0,49.8
CCc1ccc(NCCC(=O)c2ccc(Br)cc2)cc1,50.5*,0.1,0.5,-8.5,86.3*
N#Cc1ccccc1CSc1ccccn1,4.6,0.4,1,4.7,56.3*
Cc1ccc(N(CC(=O)NC(C)c2ccccc2)S(=O)(=O)c2cccs2)cc1 (stereo not given),86.3*,0,0.1,5.3,97.5*
COc1cc(/C=C2/OC(=O)c3cc([N+](=O)[O-])ccc32)cc(OC)c1OC,/,/,/,-1.3,/
O=C(CSc1ccc2nnc(-c3ccncc3)n2n1)Nc1ccc2c(c1)OCO2,57.5*,0.9,0.4,2.6,6.2
Cc1cc(C(=O)N2CCCCCC2)cs1,-6.9,0.4,1.1,0.1,57.9*
CCOC(=O)C1=C(c2ccccc2)NC(=O)NC1c1ccc(N(C)C)cc1 (stereo not given),9.0,0.2,0.9,/,79.5*
CC(=O)OC1c2ccccc2C(=O)N1Cc1ccccc1 (stereo not given),-17.1,0.5,1.2,-5.8,51.0*
Cc1ccccc1NC(=O)CC1S/C(=N/c2nccs2)N(C)C1=O (stereo not given),97.8*,0.1,0,0.6,90.0*
CCn1nc(C)c(NC(=O)CCCSc2nc(-c3ccco3)cc(C(F)(F)F)n2)c1C,80.7*,0.5,0.2,-4.6,54.3*
Cc1ccc2c(c1)nnn2C1CCN(CC(=O)Nc2ccccc2N2CCOCC2)CC1,74.7*,0.3,0.3,4.2,71.2*
CCOc1ccc2[nH]c(=O)c(CN(Cc3ccccc3OC)C(=O)c3ccccc3)cc2c1,43.5,0.7,0.6,-6.8,26.9
CCS(=O)(=O)N1CCN(c2ccccc2F)CC1,90.4*,0.5,0.1,6.2,50.0*
CC(OC(=O)c1nsc(Cl)c1Cl)C(=O)NCc1ccc2c(c1)OCO2 (stereo not given),92.3*,0.7,0.1,4.7,31.0
c1cnc(-c2nnc3n2CCCCC3)cn1,-6.6,0.9,1.1,-1.9,7.8
CN(Cc1c(F)cccc1Cl)c1nnnn1-c1ccccc1,34.8,0,0.7,-1.3,99.7*
CCCOc1ccc(NCC(=O)Nc2ccc(C)cc2C)cc1,/,/,/,1.5,/
COc1ccc(S(=O)(=O)N(C)CC(=O)N2CCC(C(N)=O)CC2)cc1Cl,-99.8,1.1,2*,/,-5.4
Cn1c(Cc2ccccc2)nnc1SCC(=O)c1cccs1,44.4,0,0.6,0.6,95.2*
O=C(CC1SC(=Nc2ccccc2)N(CCCO)C1=O)Nc1ccc(Cl)cc1 (stereo not given),88.2*,0.3,0.1,/,73.0*
O=C(Nc1cccc(F)c1)NC1(C(=O)N2CCN3CCCC3C2)CCCCC1 (stereo not given),/,/,/,-4.3,/
COc1cc(N2CN=c3s/c(=C\c4ccccn4)c(=O)n3C2)cc(OC)c1OC,56.4*,0.8,0.4,/,22.3
COc1ccc(C)cc1S(=O)(=O)N(C)CC(=O)N1CCN(C)CC1,15.9,0.8,0.8,-1.5,15.1
CCOc1ccc(N2C(=O)CSC2c2ccncc2)cc1 (stereo not given),/,/,/,-4.7,/
SMILES,CYP2C9 inh,CYP2C19 activ,CYP2C9 activ,EphB4 ephrin blk,CYP2C19 inhib
O=C(COc1ccc(Cl)cc1Cl)NC(=O)N1CCOCC1,-12.9,0.5,1.1,3.2,52.0*
CCc1nnc(NC(=O)C2CCCN2S(=O)(=O)c2ccc(C)cc2)s1 (stereo not given),64.7*,0.8,0.4,-6.1,22.6
CC1(C)C(C#N)=C(N)OC2=C1C(=O)CCC2,40.4,0.3,0.6,-0.1,67.9*
CCOCCn1cnc2sc(C(=O)Nc3nc(C)c(C(=O)OCC)s3)c(C)c2c1=O,18.8,0.9,0.8,3.7,5.5
CCCN(Cc1cc2ccc(C)cc2[nH]c1=O)S(=O)(=O)c1ccccc1,97.4*,0.6,0,0.3,36.5
COc1ccccc1N=Cc1nc(-c2ccccc2)oc1OC(C)=O,/,/,/,-0.6,/
CC(OC(=O)CCc1nc2ccccc2c(=O)[nH]1)C(=O)NCc1ccc2c(c1)OCO2 (stereo not given),/,/,/,-0.4,/
Cc1cccc(N(C(=O)Nc2ccccc2)C2=NCC(C)S2)c1 (stereo not given),81.2*,0.3,0.2,3.4,68.2*
CCc1ccccc1NS(=O)(=O)c1cc(C)ccc1OC,54.0*,0.2,0.5,-2.2,84.2*
CCS(=O)(=O)N1CCCC(C(=O)NCc2cccnc2)C1 (stereo not given),0.6,0.7,1,-8.6,34.3
COc1ccc(OC)c(NC(=O)CS(=O)(=O)c2ccccc2)c1,-325.3,0.3,4.3*,2.7,69.4*
CCn1c(CSc2nc3ccccc3s2)nnc1SCC(N)=O,9.6,0.8,0.9,-5.7,18.4
